# ALDH1A1 inh = blocks purified human ALDH1A1 activity; Purified ALDH1A1, NADH fluorescence, propionaldehyde substrate; Potency, µM (doses to about 75.3 µM), without a hit: at the top dose activity, negative = inhibition, most hits filed as inhibitors; 220,000 tested, 7.3% active; active = well fitted inhibition curve with a large enough effect, not every such curve was filed as active; inconclusive = small, poorly fitted or top-dose-only effect, or another doubt; inactive = no such curve, though single readings can be large or run the other way;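 also: potency is read from the fitted curve at half-maximal effect; plate controls were no enzyme wells and a reference inhibitor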
# Target sequence (P00352 whole entry, looked up): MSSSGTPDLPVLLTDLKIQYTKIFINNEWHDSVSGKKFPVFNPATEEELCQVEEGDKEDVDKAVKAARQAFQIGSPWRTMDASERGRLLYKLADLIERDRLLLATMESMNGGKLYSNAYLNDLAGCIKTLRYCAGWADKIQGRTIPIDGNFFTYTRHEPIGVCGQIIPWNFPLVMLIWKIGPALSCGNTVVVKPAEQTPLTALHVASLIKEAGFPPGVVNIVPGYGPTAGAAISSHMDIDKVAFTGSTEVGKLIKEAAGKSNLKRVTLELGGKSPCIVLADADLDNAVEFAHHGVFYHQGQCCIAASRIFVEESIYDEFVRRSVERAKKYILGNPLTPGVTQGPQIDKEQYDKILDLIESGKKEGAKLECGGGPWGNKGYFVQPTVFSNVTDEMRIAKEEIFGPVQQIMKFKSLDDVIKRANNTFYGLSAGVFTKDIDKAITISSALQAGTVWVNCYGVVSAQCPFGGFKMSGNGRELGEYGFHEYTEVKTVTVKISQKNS
# HTT cytoprotect = Huntington cell model cytoprotection by ATP luminescence; PC12 HTT-Q103 induced, cytoprotection, ATP luminescence, 40 h; AID 1471; 230,000 tested, 0.14% active; Potency, µM (series often up to 56.4 µM), for the others: cytoprotection (ATP increase), usual class: activators; also: potency is read from the fitted curve at half-maximal effect; % of control where 0% means no effect; nearly all actives have a fitted effect of over 45% in size
#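 PC12 cells stably carrying ecdysone-inducible Htt exon 1 (Q103)–GFP were induced with 100 nM tebufenozide (final) alongside library compounds in a dose series. Cytoprotection was scored as retained ATP by ATPlite luminescence.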
# RGS12 GoLoco inh = blocks human Gai1 binding to RGS12 GoLoco peptide, red readout; P63096; Gai1:RGS12 GoLoco peptide FP, rhodamine, 10 min; Potency, µM (highest dose often 61.6 µM), for inactives: top-dose activity, negative = inhibition, actives largely listed as inhibitors; 230,000 tested, 0.44% active; active = well fitted inhibition curve with a large enough effect, not every such curve was filed as active; inactive = no such curve, though single readings can be large or run the other way; also: potency is read from the fitted curve at half-maximal effect; % is scaled to controls: 0 for no effect and ±100 for the full control effect; nearly all actives have a fitted effect of over 30% in size
# HPGD block = inhibitors of human 15-hydroxyprostaglandin dehydrogenase (HPGD). P15428. purified HPGD, NADH fluorescence kinetic, PGE2 substrate. Potency, µM, inactives show at the top dose activity change, negative = inhibition, most hits filed as inhibitors. 150,000 tested, 4.3% active; active = well fitted inhibition curve with a large enough effect, not every such curve was filed as active; inconclusive = small, poorly fitted or top-dose-only effect, or another doubt; inactive = no such curve, though single readings can be large or run the other way; also: potency is read from the fitted curve at half-maximal effect; % is scaled to controls: 0 for no effect and ±100 for the full control effect
#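 20 nM HPGD preincubated 15 min at room temperature with compound in 50 mM Tris-HCl pH 8, 0.01% Tween 20. Started with 1 mM NAD+ and 30 uM prostaglandin E2; NADH fluorescence (360/450 nm) read 5 times over 30-s intervals, last minus first.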
# HttQ103 aggreg = reduces HttQ103-GFP aggregates in PC12 cells; AID 1688; PC12 HttQ103-GFP aggregates, Acumen cytometry, 40 h; Potency, µM (top dose mostly 46.1 µM), inactives show top-dose activity change, negative = inhibition, usual class: inhibitors; 220,000 tested, 1.1% active; also: potency is read from the fitted curve at half-maximal effect; % is scaled to controls: 0 for no effect and ±100 for the full control effect; nearly all actives have a fitted effect of over 60% in size
#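 Multiplexed with ATP-based cell death, this channel scores GFP aggregates in PC12 cells expressing inducible HTTex1-Q103-GFP. Induction used 100 nM tebufenozide; compounds were tested in concentration series.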
# PNC inhibitor = perinucleolar compartment assembly inhibition. PC3M PTB-GFP, PNC prevalence imaging, 16 h; hits give low values. activity change (PNC), negative = inhibition, % at 10 µM. 140,000 tested, 3.1% active. AID 2417;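 active = readout at or below -70, meaning at least 70% loss of cells showing the perinucleolar compartment, a nuclear body marking cancer cells; inconclusive = readout between -30 and a set limit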;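 also: plate controls were DMSO wells for no effect and camptothecin positive control wells for full effect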
#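 PC3M cells stably expressing PTB-GFP, 750–1000 cells/well, treated 16 h at 37 °C with compound (23 nl of library stock), in duplicate. After paraformaldehyde fixation and Hoechst stain, imaged at 20x; PNC prevalence scored by image analysis.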
# * = called active by the depositor; ? = inconclusive; / = no result given; [ ] = remark or other dose. The list is not random: actives were taken first. Their share in the collection is about 11%. Unless noted, calls follow the shape of the dose curve; as a rule, active = well fitted curve in the direction sought with a large enough effect; inconclusive = small, poorly fitted or top-dose-only effect, or another doubt; inactive = no such curve, though single readings can be large; an effect the other way counts as inactive or inconclusive.
SMILES,ALDH1A1 inh,HTT cytoprotect,RGS12 GoLoco inh,HPGD block,HttQ103 aggreg,PNC inhibitor
O=C(c1ccco1)N1CCN(C(c2ccccc2Cl)c2nnnn2Cc2ccco2)CC1 (stereo not given),11µM*,?,-3%,-6%,7%,14
C/C(CC(C)(C)C1CCCCC1)=N\NC(N)=S,?,-97%,8%,-11%,-18%[9.22 µM],10
O=C(COc1ccc(-c2ccccc2)cc1)N1CCCC1,13µM*,31%[10 µM],14%,/,24%[9.22 µM],/
Cc1ccc2c(c1)C(=C(C#N)C#N)C(=O)N2CCN1CCCCC1,/,33%[10 µM],14%,/,12%[9.22 µM],/
O=C(O)c1ccc2c(c1)C(=O)/C(=C\c1ccco1)C2=O,?,25%[10 µM],-14%,/,0%,/
CCSc1nc(N2CCOCC2)c2c(c1C#N)CCCC2,22µM*,-58%,/,/,?,36
CCC1(CC)Cc2ccccc2-c2nc(NCCO)[nH]c(=O)c21,?,3%[10 µM],0%,?,-2%,-100*
COc1ccccc1N(C)S(=O)(=O)c1ccc(C(=O)NCC(C)C)cc1,-1%,-2%,15%,25µM*,15%,8
COc1cccc(-n2nnc3c(=O)n(Cc4ccccc4F)cnc32)c1,?,-28%[0.074 µM],2%,5.6µM*,-5%,-28
Cc1ccccc1NC(=O)CCC(=O)N/N=C/c1cc([N+](=O)[O-])ccc1O,?,/,11%,-25%,13µM*,?
CN1CCN(C2=Cc3cc(Cl)ccc3Sc3cc(F)ccc32)CC1,-10%,-98%[10 µM],9%,-29%,?,43
CCc1nnc(NC(=O)CSc2nnc(-c3ccncc3)n2C)s1,1%,40%[10 µM],-2%,-9%,9%,-100*
Cc1[nH]c(=S)[nH]c(=O)c1CCOc1ccccc1,?,-5%,2%,-15%,20%,35
CCOC(=O)C1CCCN(Cc2c(C(=O)N3CCCCC3)nc3c(C)cccn23)C1 (stereo not given),?,0%[10 µM],0%,/,22%[9.22 µM],/
Cc1ccc(S(=O)(=O)NC2=C(N3CCN(c4ccccc4F)CC3)C(=O)c3ccccc3C2=O)cc1,?,-5%,3%,-11%,-14%,5
CCOC(=O)CNC(=O)Cn1cnc2ccc(S(=O)(=O)N3CCC(C)CC3)cc2c1=O,-11%,-3%,/,/,18%,?
COc1cccc2sc(/N=C/N(C)C)nc12,/,2%[10 µM],12%,/,14%[9.22 µM],/
CNC(=O)c1sccc1-n1cccc1,-5%,5%,-5%,-7%,-6%,46
Cc1ccc2cc(/C=N/Nc3nc4ccccc4[nH]3)c(Cl)nc2c1,14%,-32%[10 µM],9%,-15%,23%,-88*
CC(C)(C)C(=O)NC1(C(F)(F)F)NC(=O)N(Cc2ccccc2)C1=O (stereo not given),/,2%[10 µM],1%,/,25%[9.22 µM],/
COc1cccc(-c2nc(N3CCNCC3)c3ccccc3n2)c1,1%,7%,-4%,-6%,/,/
O=C(Cc1ccccc1)NC(=S)Nc1ccc2oc(-c3ccccc3)nc2c1,22µM*,-2%[10 µM],3%,?,-10%,?
COc1ccccc1NS(=O)(=O)c1cc(N)ccc1N1CCCCC1,3.2µM*,-27%,8%,/,-2%,/
CCC(=O)N(CC(=O)Nc1sc(C)c(C)c1C(N)=O)C1CCCC1,8.9µM*,-9%,-3%,/,-3%,/
Cc1cc(N=Cc2c(CO)cnc(C)c2O)c(N=Cc2c(CO)cnc(C)c2O)cc1C.[Zn],-14%[13.5 µM],3%[10 µM],5%[14.2 µM],-10%,/,/
O=C(CNC(=O)c1cccc(F)c1)N/N=C/c1ccc(O)c([N+](=O)[O-])c1,6%,-1%[10 µM],14%,-14%,-10%,-20

# High-throughput results as filed in PubChem.
